# Test results as given in the supplement of paper PMC9950053.
# Where a name gives a salt, the structure may show the parent alone.
# Tested on: Danio rerio larvae (5 dpf)
# Assay: combined upward orientation toward moving lines (periods 7-14) minus DMSO control (percentage points); higher = more orientation with moving lines than DMSO larvae
# Conditions: 10 µM; exposure time: 3 h pre-incubation + 3 h imaging
# Procedure: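 Wild-type 5 dpf zebrafish larvae (n=48 per drug, 96-well plates, 28.5 °C) were exposed to Tocris FDA-approved library compounds at 10 µM (0.1% DMSO) for 3 h before and 3 h during imaging. Images were taken every 6 s during visual and acoustic stimuli, and larvae were tracked with Z-LaP Tracker. Each measure is the treated-group mean minus the DMSO control mean (n=844), in percentage points. This mapping covers compounds with 5-character plate codes.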
row,Structure (SMILES),combined upward orientation toward moving lines
1,CC(C)(C(=O)O)c1ccc(C(O)CCCN2CCC(C(O)(c3ccccc3)c3ccccc3)CC2)cc1 (configuration not stated) [Fexofenadine hydrochloride],1.12
2,COc1cc([C@@H]2c3cc4c(cc3[C@@H](O[C@@H]3O[C@@H]5CO[C@@H](C)O[C@H]5[C@H](O)[C@H]3O)[C@H]3COC(=O)[C@H]23)OCO4)cc(OC)c1O [Etoposide],-2.65
3,N#C[C@@H]1C[C@@H]2C[C@@H]2N1C(=O)[C@@H](N)C12CC3CC(CC(O)(C3)C1)C2 [Saxagliptin hydrochloride],-3.59
4,O=c1n(CCCN2CCN(c3cccc(Cl)c3)CC2)nc2ccccn12 [Trazodone hydrochloride],-3.19
5,O=C(O)C[C@H](O)C[C@H](O)/C=C/c1c(C2CC2)nc2ccccc2c1-c1ccc(F)cc1 [Pitavastatin calcium],2.14
6,NC(=O)OCC(COC(N)=O)c1ccccc1 [Felbamate],4.58
7,CNCc1ccc(-c2[nH]c3cc(F)cc4c3c2CCNC4=O)cc1 [Rucaparib camsylate],2
8,CNS(=O)(=O)Cc1ccc2[nH]cc(CCN(C)C)c2c1 [Sumatriptan succinate],-8.09
9,COc1cc(N)c(Cl)cc1C(=O)NC1CCN(CCCOc2ccc(F)cc2)CC1OC (configuration not stated) [Cisapride],-4.69
10,COc1cc2nccc(Oc3ccc(NC(=O)C4(C(=O)Nc5ccc(F)cc5)CC4)cc3)c2cc1OC,-10.5
11,NS(=O)(=O)c1cc2c(cc1Cl)NC(C1CC3C=CC1C3)NS2(=O)=O (configuration not stated) [Cyclothiazide],-2.57
12,CN(C)C(=N)NC(=N)N [Metformin hydrochloride],1.11
13,C#CCN[C@@H]1CCc2ccccc21 [Rasagiline mesylate],-1.34
14,CC(=O)Oc1cc2c(s1)CCN(C(C(=O)C1CC1)c1ccccc1F)C2 (configuration not stated) [Prasugrel],-5.5
15,C[C@H]1O[C@H](O[C@H]2[C@H](O)[C@@H](O)[C@@H](O[C@H]3[C@H](O)[C@@H](O)C(O)O[C@@H]3CO)O[C@@H]2CO)[C@H](O)[C@@H](O)[C@@H]1N[C@H]1C=C(CO)[C@@H](O)[C@H](O)[C@H]1O (some centres not stated) [Acarbose],4.65
16,COc1ccccc1Oc1c(NS(=O)(=O)c2ccc(C(C)(C)C)cc2)nc(-c2ncccn2)nc1OCCO [Bosentan],-0.697
17,COCCc1ccc(OCC(O)CNC(C)C)cc1 (configuration not stated) [Metoprolol tartrate],-3.38
18,CC(C)COCC(CN(Cc1ccccc1)c1ccccc1)N1CCCC1 (configuration not stated) [Bepridil hydrochloride],3.56
19,OCc1cc(C(O)CNCCCCCCOCCCCc2ccccc2)ccc1O (configuration not stated) [Salmeterol xinafoate],-1.98

row,Structure (SMILES),combined upward orientation toward moving lines
1,CCCCCCCN(CC)CCCC(O)c1ccc(NS(C)(=O)=O)cc1 (configuration not stated) [Ibutilide hemifumarate],-0.0944
2,CC(=O)Nc1ccc(O)cc1 [Acetaminophen],-1.22
3,CN[C@H]1CC[C@@H](c2ccc(Cl)c(Cl)c2)c2ccccc21 [Sertraline hydrochloride],-5.13
4,C[C@@H]1C[C@H]2[C@@H]3CCC4=CC(=O)C=C[C@]4(C)[C@@]3(F)[C@@H](O)C[C@]2(C)[C@@]1(O)C(=O)CO [Dexamethasone],-5.03
5,CC[C@H]1OC(=O)[C@H](C)[C@@H](O[C@H]2C[C@@](C)(OC)[C@@H](O)[C@H](C)O2)[C@H](C)[C@@H](O[C@@H]2O[C@H](C)C[C@H](N(C)C)[C@H]2O)[C@](C)(O)C[C@@H](C)CN(C)[C@H](C)[C@@H](O)[C@]1(C)O [Azithromycin],-3.81
6,COc1ccccc1OCC(O)CN1CCN(CC(=O)Nc2c(C)cccc2C)CC1 (configuration not stated) [Ranolazine dihydrochloride],4.03
7,O=C1CCc2ccc(OCCCCN3CCN(c4cccc(Cl)c4Cl)CC3)cc2N1 [Aripiprazole],-7.24
8,OC(c1cc(C(F)(F)F)nc2c(C(F)(F)F)cccc12)C1CCCCN1 (configuration not stated) [Mefloquine hydrochloride],5.79
9,CC(C)OC(=O)C(C)(C)Oc1ccc(C(=O)c2ccc(Cl)cc2)cc1 [Fenofibrate],6.13
10,Clc1ccc2nsnc2c1NC1=NCCN1 [Tizanidine hydrochloride],-5.19
11,CNC(=O)c1cc(Oc2ccc(NC(=O)Nc3ccc(Cl)c(C(F)(F)F)c3)cc2)ccn1 [Sorafenib],-23.2
12,N#Cc1ccc2[nH]cc(CCCCN3CCN(c4ccc5oc(C(N)=O)cc5c4)CC3)c2c1 [Vilazodone hydrochloride],-4.15
13,CCCc1nn(C)c2c(=O)[nH]c(-c3cc(S(=O)(=O)N4CCN(C)CC4)ccc3OCC)nc12 [Sildenafil citrate],0.372
14,CCc1nc(N)nc(N)c1-c1ccc(Cl)cc1 [Pyrimethamine],7.4
15,CCCC1O[C@@H]2C[C@H]3[C@@H]4CCC5=CC(=O)C=C[C@]5(C)[C@H]4[C@@H](O)C[C@]3(C)[C@]2(C(=O)CO)O1 (some centres not stated) [Budesonide],0.263
16,OCCN1C[C@H](O)[C@@H](O)[C@H](O)[C@H]1CO [Miglitol],-1.58
17,CN(C)CCc1c[nH]c2ccc(C[C@H]3COC(=O)N3)cc12 [Zolmitriptan],-1.47
18,Cc1cc2c(s1)Nc1ccccc1N=C2N1CCN(C)CC1 [Olanzapine],3.25
